# The source holds several records for some structures; these can differ, active in one and inactive in another. The source made the active and inactive calls. Rule for the calls: active = hit-call score of the fitted dose curve at least 0.9, where 1 is the maximum; inactive = score below 0.9.
# Experiments:
# [1] = APR_HepG2_P-H2AX_72hr: Apredica 72-hour HepG2 Assay for H2AX Phosphorylation (AID 2282916); conditions: imaging, actives raise or lower the signal;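 note: phospho-histone H2A.x immunostain intensity per cell marking DNA damage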
# Procedure, shortened: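 Following 72 hr treatment with 0.39–200 uM compound, HepG2 cells were formaldehyde-fixed, permeabilized and stained for phospho-H2A.x; signal was measured by high-content imaging and fitted bidirectionally against DMSO controls.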
# [2] = APR_HepG2_MitoMembPot_72hr: Apredica 72-hour HepG2 Assay for Mitochondrial Membrane Potential (AID 2282917); conditions: imaging, actives raise or lower the signal
# Procedure, shortened: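 Membrane potential read by MitoTracker Red CMXRos (250 nM, 30 min, pre-fixation) fluorescence imaging of HepG2 after 72 hr exposure. Ten concentrations, 0.39–200 uM, duplicate wells, 0.5% DMSO; fitted in both directions against DMSO baseline.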
# [3] = APR_HepG2_MitoticArrest_72hr: Apredica 72-hour HepG2 Assay for Mitotic Arrest (AID 2282918); conditions: high-content imaging, actives raise or lower the signal
# Procedure, shortened: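 HepG2, 72 hr exposure, 0.39–200 uM in duplicate, 0.5% v/v DMSO final. Formaldehyde-fixed, Triton-permeabilized, anti-phospho-histone H3/FITC plus Hoechst. ArrayScan imaging at 20x; curves fit bidirectionally against DMSO baseline.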
# [4] = APR_HepG2_MicrotubuleCSK_72hr: Apredica 72-hour HepG2 Assay for Microtubule CSK Stabilty (AID 2282919); conditions: HepG2 microtubule cytoskeleton, high-content imaging, actives raise or lower the signal
# Procedure, shortened: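 Read-out is tubulin fluorescence intensity from high-content imaging of HepG2 cells, with nuclei identified by Hoechst 33342. Treatment lasts 72 h at 0.39–200 uM, and curves are fitted bidirectionally against the DMSO negative control.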
# [5] = APR_HepG2_P-H2AX_24hr: Apredica 24-hour HepG2 Assay for H2AX Phosphorylation (AID 2282920); conditions: high-content imaging, actives raise or lower the signal
# Procedure, shortened: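 HCS fluorescence imaging of phospho-H2A.x immunostain (with Hoechst 33342 nuclear counterstain) in HepG2 after 24 hr compound exposure; 10 concentrations, 0.39–200 uM, duplicate wells, 0.5% v/v DMSO. Gain or loss of signal fitted relative to DMSO baseline.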
# [6] = APR_HepG2_StressKinase_72hr: Apredica 72-hour HepG2 Assay for Stress Kinase (AID 2282921); conditions: HepG2 stress kinase (phospho-c-Jun) imaging, actives raise or lower the signal
# Procedure, shortened: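 Fluorescence intensity of Cy3-tagged anti-phospho-c-Jun antibody, quantified per cell from Hoechst-defined nuclei across six images per well, served as the read-out following 72 h exposure (0.39–200 uM, 0.5% v/v DMSO).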
# [7] = APR_HepG2_StressKinase_24hr: Apredica 24-hour HepG2 Assay for Stress Kinase (AID 2282922); conditions: HepG2 stress kinase (phospho-c-Jun) imaging, actives raise or lower the signal
# Procedure, shortened: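 HepG2, 24 hr dosing, 0.39–200 uM in duplicate, 0.5% DMSO; formaldehyde fix (3.7%), 0.5% Triton X-100; anti-phospho-c-Jun + Cy3 secondary, Hoechst counterstain; ArrayScan imaging; bidirectional curve fit vs DMSO baseline.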
# [8] = APR_HepG2_MitoMass_72hr: Apredica 72-hour HepG2 Assay for Mitochondrial Mass (AID 2282924); conditions: high-content imaging, actives raise or lower the signal;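 note: MitoTracker Red CMXRos stain intensity per cell imaged as mitochondrial mass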
# Procedure, shortened: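 HepG2, 72 hr cmpd, 10 conc 0.39–200 uM in dup, DMSO 0.5% v/v. MitoTracker Red CMXRos 250 nM 30 min pre-fix; formaldehyde 3.7% fix 30 min RT. HCS imaging, gain/loss fit vs DMSO.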
# [9] = APR_HepG2_NuclearSize_72hr: Apredica 72-hour HepG2 Assay for Nuclear Size (AID 2282925); conditions: high-content imaging, actives raise or lower the signal
# Procedure, shortened: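 HepG2; cpd 0.39–200 uM, 10 conc, duplicate; 72 h; DMSO 0.5% v/v; fix 3.7% formaldehyde 30 min RT; Triton permeabilization; Hoechst 2 ug/mL; HCS imaging 20x; nuclear diameter; gain/loss fit vs DMSO.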
# [10] = biological target: CCAAT/enhancer-binding protein beta (Homo sapiens) (UniProt P17676); test: ATG_C_EBP_CIS: Attagene CIS-FACTORIAL HepG2 Assay for human CCAAT/Enhancer Binding Protein (C/EBP) beta (AID 2282927); conditions: HepG2 Attagene cis-factorial transcription factor reporter; actives raise or lower the signal
# Sequence of CCAAT/enhancer-binding protein beta (Homo sapiens) (P17676 whole entry, looked up): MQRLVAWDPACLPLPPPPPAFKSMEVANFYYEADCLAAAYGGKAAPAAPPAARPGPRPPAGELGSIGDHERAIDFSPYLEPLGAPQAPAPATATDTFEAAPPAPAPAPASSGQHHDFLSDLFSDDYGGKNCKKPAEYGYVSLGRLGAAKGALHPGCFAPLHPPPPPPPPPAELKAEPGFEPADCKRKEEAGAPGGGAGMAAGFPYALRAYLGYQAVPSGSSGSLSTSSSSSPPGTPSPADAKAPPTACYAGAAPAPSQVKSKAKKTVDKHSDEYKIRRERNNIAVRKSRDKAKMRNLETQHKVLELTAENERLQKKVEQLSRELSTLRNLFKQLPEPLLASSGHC
# Procedure, shortened: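 Changes in reporter mRNA, rather than exogenous chimeric receptor activity, reflect native C/EBP signalling in transfected HepG2 cells dosed for 24 h; transcripts are detected by RT-PCR and capillary electrophoresis.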
# [11] = ATG_CMV_CIS: Attagene CIS-FACTORIAL HepG2 Assay for human CMV (Internal Marker) (AID 2282928); conditions: HepG2 CMV promoter reporter, transcription factor profiling; actives raise or lower the signal;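 note: endpoint acts as a background internal control marker rather than a target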
# Procedure, shortened: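 CMV internal-marker background readout in transiently transfected HepG2 cells bearing cis-regulated reporter units. Reporter mRNA is measured 24 h after dosing by RT-PCR and capillary electrophoresis, with bidirectional fitting against DMSO.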
# [12] = ATG_DR4_LXR_CIS: Attagene CIS-FACTORIAL HepG2 Assay for human Liver X Receptor (LXR), DR4 submotif (AID 2282929); conditions: HepG2 Attagene DR4 cis-reporter, mRNA transcription; actives raise or lower the signal
# Procedure, shortened: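 Measures endogenous transcription factor activity via a DR4-driven reporter transcript in human HepG2 cells. Compounds incubated 24 h; mRNA quantified by RT-PCR and capillary electrophoresis, analysed as gain or loss of signal versus DMSO.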
# [13] = biological target: Aryl hydrocarbon receptor (Homo sapiens) (UniProt P35869); test: ATG_Ahr_CIS: Attagene CIS-FACTORIAL HepG2 Assay for human Aryl Hydrocarbon Receptor (Ahr) (AID 2282930); conditions: HepG2 AhR cis-factorial reporter transcription; actives raise or lower the signal
# Sequence of Aryl hydrocarbon receptor (Homo sapiens) (P35869 whole entry, looked up): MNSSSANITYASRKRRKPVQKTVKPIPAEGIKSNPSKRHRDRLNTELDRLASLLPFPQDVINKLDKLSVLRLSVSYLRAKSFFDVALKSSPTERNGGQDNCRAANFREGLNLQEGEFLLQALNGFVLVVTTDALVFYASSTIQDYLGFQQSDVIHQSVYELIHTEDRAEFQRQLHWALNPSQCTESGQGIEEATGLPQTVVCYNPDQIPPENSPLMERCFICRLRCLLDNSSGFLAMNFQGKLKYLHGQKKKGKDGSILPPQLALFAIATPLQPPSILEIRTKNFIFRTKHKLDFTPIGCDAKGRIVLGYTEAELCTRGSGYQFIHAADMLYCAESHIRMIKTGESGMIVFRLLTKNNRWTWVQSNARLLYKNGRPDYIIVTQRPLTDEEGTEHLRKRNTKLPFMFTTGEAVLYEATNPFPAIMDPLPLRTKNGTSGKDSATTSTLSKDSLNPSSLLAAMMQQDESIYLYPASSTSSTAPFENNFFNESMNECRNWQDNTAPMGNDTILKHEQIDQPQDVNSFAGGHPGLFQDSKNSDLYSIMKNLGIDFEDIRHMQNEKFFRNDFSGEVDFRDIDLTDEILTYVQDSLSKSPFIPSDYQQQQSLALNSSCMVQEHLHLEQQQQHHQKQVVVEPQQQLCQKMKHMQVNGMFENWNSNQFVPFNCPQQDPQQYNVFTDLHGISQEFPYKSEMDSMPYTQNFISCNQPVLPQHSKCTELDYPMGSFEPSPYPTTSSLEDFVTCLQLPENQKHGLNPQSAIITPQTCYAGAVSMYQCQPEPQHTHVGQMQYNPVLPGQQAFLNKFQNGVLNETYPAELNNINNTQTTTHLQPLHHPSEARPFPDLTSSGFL
# Procedure, shortened: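 HepG2, transient MRTU (cis) transfection, 24 h exposure. RNA → cDNA → PCR → 6-FAM primer extension → HpaI 2 h 37 C → CE. Fit: bidirectional, DMSO baseline.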
# [14] = ATG_AP_1_CIS: Attagene CIS-FACTORIAL HepG2 Assay for human Activator Protein 1 (AP-1) (AID 2282931); conditions: HepG2 Attagene cis-factorial AP-1 reporter mRNA; actives raise or lower the signal
# Procedure, shortened: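 Bidirectional concentration-response fitting against DMSO controls. Underlying signal: reporter mRNA from cis-promoter constructs in transiently transfected HepG2, measured after 24 h by RT-PCR and capillary electrophoresis.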
# [15] = ATG_AP_2_CIS: Attagene CIS-FACTORIAL HepG2 Assay for human Activator Protein 2 (AP-2) (AID 2282932); conditions: HepG2 AP-2 cis-reporter, Attagene transcription factor profiling; actives raise or lower the signal
# Procedure, shortened: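 Step one: transient transfection of HepG2 with reporter transcription units. Step two: 24 h chemical exposure. Step three: RNA extraction, RT-PCR, labelled fragment analysis by capillary electrophoresis; DMSO serves as baseline.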
# [16] = ATG_BRE_CIS: Attagene CIS-FACTORIAL HepG2 Assay for human Bone Morphogenetic Protein (BMP) Response Element (BRE) (AID 2282933); conditions: HepG2 BMP response element reporter, Attagene transcription factor profiling; actives raise or lower the signal
# Procedure, shortened: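 After a 24 h chemical treatment, transiently transfected HepG2 cells were lysed for RNA; reporter transcripts were quantified by fluorescent RT-PCR and capillary electrophoresis, normalised to DMSO.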
# [17] = biological target: Transcription factor E2F1 (Homo sapiens) (UniProt Q01094); test: ATG_E2F_CIS: Attagene CIS-FACTORIAL HepG2 Assay for human E2F Transcription Factor 1 (AID 2282935); conditions: HepG2 Attagene cis-reporter, E2F reporter RNA transcripts; actives raise or lower the signal
# Sequence of Transcription factor E2F1 (Homo sapiens) (Q01094 whole entry, looked up): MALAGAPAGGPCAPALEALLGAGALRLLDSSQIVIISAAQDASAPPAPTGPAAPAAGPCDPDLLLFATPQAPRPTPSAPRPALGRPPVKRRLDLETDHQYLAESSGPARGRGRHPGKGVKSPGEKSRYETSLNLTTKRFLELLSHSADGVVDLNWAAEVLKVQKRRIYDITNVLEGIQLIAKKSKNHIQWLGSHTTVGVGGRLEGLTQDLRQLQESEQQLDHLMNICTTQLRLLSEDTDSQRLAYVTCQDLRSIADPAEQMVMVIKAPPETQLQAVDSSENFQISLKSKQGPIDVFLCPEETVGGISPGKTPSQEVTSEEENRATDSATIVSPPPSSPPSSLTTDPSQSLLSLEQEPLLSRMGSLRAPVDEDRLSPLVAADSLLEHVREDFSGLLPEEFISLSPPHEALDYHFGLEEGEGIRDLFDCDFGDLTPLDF
# Procedure, shortened: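 Total RNA from 24 h-treated, reporter-transfected HepG2 cells undergoes DNase I treatment, oligo(dT) reverse transcription, PCR and 6-FAM primer extension before capillary electrophoresis.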
# [18] = APR_HepG2_p53Act_72hr: Apredica 72-hour HepG2 Assay for p53 Activation (AID 2282923); conditions: high-content imaging, actives raise or lower the signal;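 note: average cellular p53 protein immunofluorescence intensity in HepG2 cells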
# Procedure, shortened: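 HepG2 monolayers receive test compounds in duplicate at ten concentrations (0.39 through 200 uM) for 72 hr. They are then formaldehyde-fixed, antibody-labelled for p53, Hoechst-stained and imaged, with activity fitted bidirectionally versus DMSO.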
# [19] = biological target: Retinoic acid receptor alpha (Homo sapiens) (UniProt P10276); test: ATG_DR5_RAR_CIS: Attagene CIS-FACTORIAL HepG2 Assay for human Retinoic Acid Receptor Alpha (RARE), DR5 submotif (AID 2282934); conditions: HepG2 Attagene cis-factorial RARE DR5 reporter, mRNA; actives raise or lower the signal
# Sequence of Retinoic acid receptor alpha (Homo sapiens) (P10276 whole entry, looked up): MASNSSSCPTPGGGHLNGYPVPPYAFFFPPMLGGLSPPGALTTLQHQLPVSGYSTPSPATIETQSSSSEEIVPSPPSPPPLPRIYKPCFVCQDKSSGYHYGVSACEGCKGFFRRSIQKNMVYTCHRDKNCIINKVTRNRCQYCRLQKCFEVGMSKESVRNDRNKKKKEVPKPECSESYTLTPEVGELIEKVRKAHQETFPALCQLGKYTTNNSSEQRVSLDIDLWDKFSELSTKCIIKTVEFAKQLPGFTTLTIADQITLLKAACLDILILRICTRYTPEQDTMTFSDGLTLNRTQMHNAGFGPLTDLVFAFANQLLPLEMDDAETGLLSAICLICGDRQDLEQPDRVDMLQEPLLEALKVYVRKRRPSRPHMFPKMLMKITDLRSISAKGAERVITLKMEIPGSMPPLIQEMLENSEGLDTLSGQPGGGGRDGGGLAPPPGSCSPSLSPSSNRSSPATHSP
# Procedure, shortened: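 HepG2, transient cis-reporter transfection, 24 h exposure. mRNA readout: RT-PCR, FAM label, HpaI cut, capillary electrophoresis. DMSO baseline, gain/loss fitting.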
# [20] = ATG_CRE_CIS: Attagene CIS-FACTORIAL HepG2 Assay for human cAMP Responsive Element (CRE) binding protein 3 (AID 2282926); conditions: HepG2 CRE cis-reporter, Attagene multiplexed mRNA; actives raise or lower the signal
# Procedure, shortened: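 Endogenous CRE-binding activity in HepG2 is reported through a cis-regulated transfected reporter. Following a day of exposure, mRNA levels are determined by reverse transcription PCR and fluorescent fragment analysis; fits run in both directions versus DMSO.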
structure (smiles),measurement,setting,value
CCNc1nc(NC(C)C)nc(SC)n1,outcome,[1],inactive
same,AC50,[2],59.6 µM (active)
same,outcome,[3],inactive
same,outcome,[4],inactive
same,outcome,[5],inactive
same,outcome,[6],inactive
same,outcome,[7],inactive
same,outcome,[8],inactive
same,outcome,[9],inactive
same,outcome,[10],inactive
same,outcome,[11],inactive
same,outcome,[12],inactive
same,outcome,[13],inactive
same,outcome,[14],inactive
same,outcome,[15],inactive
same,outcome,[16],inactive
same,outcome,[17],inactive
CC#Cc1cc(C)nc(Nc2ccccc2)n1,outcome,[1],inactive
same,outcome,[2],inactive
same,outcome,[3],inactive
same,outcome,[4],inactive
same,outcome,[5],inactive
same,outcome,[6],inactive
same,outcome,[7],inactive
same,AC50,[18],103 µM (active)
same,outcome,[8],inactive
same,outcome,[10],inactive
same,outcome,[11],inactive
same,AC50,[12],75 µM (active)
same,AC50,[13],23 µM (active)
same,outcome,[15],inactive
same,outcome,[16],inactive
same,outcome,[19],inactive
same,outcome,[17],inactive
Cc1ccccc1CO[C@@H]1C[C@@]2(C(C)C)CC[C@]1(C)O2,outcome,[1],inactive
same,outcome,[2],inactive
same,outcome,[3],inactive
same,outcome,[4],inactive
same,outcome,[5],inactive
same,outcome,[6],inactive
same,outcome,[7],inactive
same,outcome,[8],inactive
same,outcome,[10],inactive
same,outcome,[11],inactive
same,outcome,[12],inactive
same,outcome,[13],inactive
same,outcome,[14],inactive
same,outcome,[15],inactive
same,outcome,[16],inactive
same,outcome,[19],inactive
same,outcome,[17],inactive
COS(=O)(=O)OC,outcome,[1],inactive
same,outcome,[2],inactive
same,outcome,[3],inactive
same,outcome,[4],inactive
same,outcome,[5],inactive
same,outcome,[6],inactive
same,outcome,[7],inactive
same,outcome,[18],inactive
same,outcome,[8],inactive
same,outcome,[10],inactive
same,outcome,[11],inactive
same,outcome,[12],inactive
same,outcome,[13],inactive
same,outcome,[14],inactive
same,outcome,[15],inactive
same,outcome,[16],inactive
same,outcome,[19],inactive
same,outcome,[17],inactive
O=S(=O)(O)C(F)(F)C(F)(F)C(F)(F)C(F)(F)F,outcome,[1],inactive
same,outcome,[2],inactive
same,outcome,[3],inactive
same,outcome,[4],inactive
same,outcome,[5],inactive
same,outcome,[6],inactive
same,outcome,[7],inactive
same,outcome,[18],inactive
same,outcome,[8],inactive
same,outcome,[10],inactive
same,outcome,[11],inactive
same,outcome,[12],inactive
same,AC50,[13],110 µM (active)
same,outcome,[13],inactive
same,outcome,[15],inactive
same,outcome,[16],inactive
same,outcome,[19],inactive
same,outcome,[17],inactive
Clc1ccc(Cl)cc1,outcome,[1],inactive
same,outcome,[2],inactive
same,outcome,[3],inactive
same,outcome,[4],inactive
same,outcome,[5],inactive
same,outcome,[6],inactive
same,outcome,[7],inactive
same,outcome,[18],inactive
same,outcome,[8],inactive
same,outcome,[10],inactive
same,outcome,[11],inactive
same,outcome,[12],inactive
same,outcome,[13],inactive
same,outcome,[15],inactive
same,outcome,[16],inactive
same,outcome,[19],inactive
same,outcome,[17],inactive
CC(C)C(=O)OCC(C)(C)C(OC(=O)C(C)C)C(C)C (configuration not stated),outcome,[1],inactive
same,outcome,[2],inactive
same,outcome,[3],inactive
same,outcome,[4],inactive
same,outcome,[5],inactive
same,outcome,[6],inactive
same,outcome,[7],inactive
same,outcome,[18],inactive
same,outcome,[8],inactive
same,outcome,[20],inactive
same,outcome,[10],inactive
same,outcome,[11],inactive
same,outcome,[12],inactive
same,AC50,[13],69 µM (active)
same,outcome,[15],inactive
same,outcome,[16],inactive
same,outcome,[19],inactive
same,outcome,[17],inactive

# Reference: PubChem BioAssay (EPA / NIEHS)
